The campaign covered roughly 370,000 compounds. About 3,700 (1%) were called active.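 How the source made its calls: active means activation above the mean over all tested compounds plus 3 SD (cut at about 0.9% in these data); inactive means the rest.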 Only a selection was taken, and actives are over-represented in it overall.

Data on 87 compounds can be found in PubChem BioAssay AID652126 (The Scripps Research Institute Molecular Screening Center, 2013).

In this experiment the test system is Nuclear hormone receptor DAF-12 (Strongyloides stercoralis). Kind of experiment: ssDAF-12 driven luciferase reporter activation – cell-based, luminescence, HEK293, GRIP1 co-expression, lit1-tk-luc, primary screen (AID 652126).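 Further: 0% = DMSO-only wells and 100% = 3 µM delta7-dafachronic acid wells.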 The settings on record: HEK293 ssDAF-12/GRIP1 lit1-tk-luc reporter, at 6.8 µM, stronger effect = higher value, % of 3 µM dafachronic acid response.
For the compound `CCC(CO)Nc1cccc2c1S(=O)(=O)N(Cc1cn(Cc3ccccc3C(F)(F)F)nn1)Cc1ccccc1O2` (configuration not stated), the activation is -1.78% (inactive). Consider `c1cncc(CNc2ccnc(-c3ccc4c(c3)OCO4)n2)c1`, for which the activation was -1.42% (inactive).

Turning to `O=S1(=O)c2ccc(Br)cc2OC[C@@H](Cc2ccccc2)N1Cc1cn(Cc2ccco2)nn1`, the activation was -1.35% (inactive).

Take `CC(C)N1CCCCC(NC(=O)C(C)(C)C)C1=O` (configuration not stated): the activation is -1.27% (inactive). As for `CC(C)C(=O)Nc1oc(-c2ccccc2)cc1C#N`, the activation is -1.13% (inactive). Take `CCn1c(SCC(C)=O)nc2sc3c(c2c1=O)CCCC3`: the activation was -2.16% (inactive).

Turning to `Nc1nc2c(Br)ccc(Br)c2cc1C(=O)NCCc1ccccc1`, the activation was -1.14% (inactive). The same measure for `Cc1ccc(-n2c(SCC(=O)Nc3ccc(S(=O)(=O)Nc4nccs4)cc3)nnc2-c2cccnc2)cc1`: -1.03% (inactive); for `O=C(NCc1cccs1)C1CCN(S(=O)(=O)c2ccccc2[N+](=O)[O-])CC1`: -1.16% (inactive); for `COc1ccc(C2CC=C(C(=O)O)C(c3ccccc3F)N2S(=O)(=O)c2ccc(C)cc2)cc1OC` (configuration not stated): 1.37% (active). For the compound `CCOC(=O)c1csc(NC(=O)C2CCCN(S(=O)(=O)c3ccc(Cl)s3)C2)n1` (configuration not stated), the activation was -2.1% (inactive).

Regarding `CCOC(=O)C1CCN(C(=O)C(C)(C)NC(=O)Nc2ccc(F)c(F)c2)CC1`, the activation was -1.1% (inactive). Consider `CCC(C)(C)NC(=O)CN(C(=O)CCC(=O)Nc1cc(C)ccn1)c1ccc2c(c1)OCCO2`, for which the activation was -1.73% (inactive).

`Cc1cccc(Nc2nc(-c3ccccc3)cs2)n1`: the activation was 2.9% (active). With `O=[N+]([O-])c1ccc2oc(-c3cccc(O)c3)nc2c1`, the activation is 3.74% (active).

For `COc1ccc(NC(=S)N2N=CCC2c2ccccc2)cc1` (configuration not stated), the activation was 0.28% (inactive).

In the case of `O=C(NC1CCCCN(Cc2cccc(C(F)(F)F)c2)C1=O)c1ccccc1I` (configuration not stated), the activation is -1.74% (inactive). Consider `O=C(Nc1ccc2sc3ccccc3c(=O)c2c1)c1ccccc1Cl`, for which the activation was 1.16% (active). As for `Cc1ccc(S(=O)(=O)/N=C2\C=C(NS(=O)(=O)c3ccc(C)cc3)C(=O)c3ccccc32)cc1`, the activation was -0.8% (inactive). With `CN(Cc1ccc(F)cc1)C(=O)COc1ccc2ccccc2c1` the figure was -0.45% (inactive); with `COc1ccc2nc(-c3ccccn3)ccc2c1`, 0.98% (active); with `CCC(NC(=O)c1cc(COc2ccc(F)c(F)c2)on1)c1ccncc1` (configuration not stated), -0.62% (inactive). Consider `COc1ccc(CNC(=O)COc2ccccc2C(=O)c2cnn(-c3ccccc3)c2)cc1OC`, for which the activation was -0.31% (inactive). For `COc1ccc(NC2=CC(=S)NC(C)(C)C2)cc1`, the activation was -0.87% (inactive). The same measure for `COc1ccccc1-c1nnc(NC(=O)c2cccc(N3C(=O)CCC3=O)c2)o1`: 1.57% (active). Regarding `COC(=O)[C@]12C[C@H](CC(=O)N3CCOCC3)C(=O)N(Cc3ccc(Cl)cc3Cl)C1=C[C@H](COCc1ccccc1)O[C@@H]2C`, the activation is -0.98% (inactive).

On to `CCOC(=O)C(NC(=O)CC(C)C)(Nc1sc2c(c1C(N)=O)CCCC2)C(F)(F)F` (configuration not stated), for which the activation is -0.54% (inactive). On to `Cn1c(=O)c(C(=O)Nc2ncccn2)c(O)c2ccccc21`, for which the activation was 2.21% (active).

Consider `COc1ccc(-c2cc(-c3nnc(SCc4ccc([N+](=O)[O-])cc4)n3N)[nH]n2)cc1`, for which the activation is -0.73% (inactive). Regarding `CC1=NN(/C(=N\c2nnc(C)s2)Nc2ccccc2)[C@H](c2ccc(C)cc2)S1`, the activation was -1.96% (inactive).

As for `COC(=O)C1CN(CC(C)C)CCS(=O)(=O)N1Cc1ccc(F)cc1` (configuration not stated), the activation is -1.13% (inactive). Consider `COc1ccc(Cl)cc1NC(=O)C(C)N1CCc2ccccc21` (configuration not stated), for which the activation was -1.48% (inactive). The same measure for `COc1ccc(-n2c(SCC(=O)NC3CCCC3)nnc2-c2ccncc2)cc1`: -0.71% (inactive).

On to `Cc1ccc(NC(=O)N2CCC(O)(c3cccnc3)CC2)cc1`, for which the activation was -1.43% (inactive).

For `Cc1nc2ccc(C(=O)N3CCSCC3)cc2s1`, the activation was -1.17% (inactive). As to `CCOc1ccc(Oc2c(Cl)cnn(-c3ccc(C)cc3)c2=O)cc1`, the activation is -1.17% (inactive). Regarding `CN(C)CCNC(=O)c1ccc(Cl)c2cc3ccccc3nc12`, the activation was 2.74% (active). Consider `COc1cccc(C(O)Cc2nc3ccccc3n2C)c1OC` (configuration not stated), for which the activation is -1.62% (inactive). `COc1ccccc1CNS(=O)(=O)c1cc(C(=O)NCc2ccccn2)c(Cl)cc1Cl`: the activation was -1.13% (inactive). `CN(C)/C=C1/C(=O)Nc2ccccc21`: the activation is 1.06% (active). As for `O=C(Nc1ccccc1)N1CCN(Cc2nc3ccccc3c(=O)[nH]2)CC1`, the activation is -0.67% (inactive). With `C[C@@H]1ON(C)[C@H]2C[C@H]3c4[nH]c5cccc(-c6ccc7c(c6)OCO7)c5c4CCN3C[C@@H]12` the figure was -0.56% (inactive). `O=C(CN1CCC(NC(=O)NCc2ccccc2)CC1)Nc1ccc2c(c1)OCCO2`: the activation is -1.37% (inactive). With `C=CCN1C(=O)[C@@H](CC(=O)N2CCN(C(=O)c3ccco3)CC2)[C@]2(C(=O)OC)CCCCC=C12`, the activation is -0.85% (inactive). The same measure for `CC(c1ccccn1)N(C)C(=O)c1ccc2nc(Cc3cccc(Cl)c3)oc2c1` (configuration not stated): 0.07% (inactive); for `COC(=O)C1CN(CCc2ccccc2)CCS(=O)(=O)N1Cc1cccc(Cl)c1` (configuration not stated): -0.43% (inactive); for `NS(=O)(=O)c1ccc2nc(NC(=O)CS(=O)(=O)c3ccc(F)cc3)sc2c1`: 1.3% (active). Consider `COc1ccc(Br)cc1CN1CCN(C(=O)c2cccc(OC)c2OC)CC1`, for which the activation is -0.37% (inactive). With `COc1ccc(-n2c(SCC(=O)Nc3ccc4c(c3)OCCO4)nnc2-c2ccc(Cl)cc2)cc1` the figure was -1.63% (inactive); with `CCCOc1ccc(Oc2c(Cl)cnn(Cc3cccc4ccccc34)c2=O)cc1`, -1.41% (inactive); with `Cc1ccc(-c2nc3ccccc3[nH]2)cc1N`, 2.5% (active). As to `Cc1ccc(OCc2nc3ccccc3n2C)cc1`, the activation was 0.93% (active). As to `Fc1ccc(-c2nnc(CSc3nnc(-c4ccc5c(c4)OCO5)o3)o2)cc1`, the activation is -1.18% (inactive). With `COC(=O)c1sccc1NC(=O)CCC1CCCC1` the figure was -0.73% (inactive); with `O=C(CCS(=O)(=O)c1ccccc1)Nc1ccc(Cl)c(Cl)c1`, -1.34% (inactive).

For the compound `Cc1c(C(=O)NC2CCCCC2)oc2ccccc12`, the activation is -0.81% (inactive). The same measure for `Cc1ccc(-n2c(SCC(=O)Nc3ccc(S(=O)(=O)Nc4nccs4)cc3)nnc2-c2ccncc2)cc1`: -1.76% (inactive); for `COC(=O)[C@]12C[C@H](CC(=O)N3CCOCC3)C(=O)N(Cc3ccc(Cl)cc3Cl)C1=C[C@H](C(C)C)O[C@@H]2C1CC1`: -0.42% (inactive). Consider `O=C(Oc1ccc(-c2nc(-c3ccccn3)no2)cc1)c1ccccc1`, for which the activation was -0.56% (inactive). Consider `O=C(CCn1nnc2ccccc2c1=O)N[C@@H](Cc1c[nH]c2ccccc12)C(=O)O`, for which the activation is -1.08% (inactive). On to `Cc1ccc(C(=O)N(Cc2ccccn2)CC2CCCO2)cc1` (configuration not stated), for which the activation was -0.96% (inactive). The same measure for `COC(=O)CCc1sc(Nc2ccc(Br)cc2)nc1-c1ccc(OC)cc1`: -1.64% (inactive). With `O=C(N/N=C/c1sc(N2CCCCC2)nc1-c1cccs1)c1cccnc1`, the activation was -1.2% (inactive). In the case of `COc1ccc(-c2csc(C(O)c3cccc(Cl)c3)n2)cn1` (configuration not stated), the activation is -1.06% (inactive).

`COc1cncc(-c2cnc3sc(NCCc4ccccn4)nn23)c1`: the activation was -1.45% (inactive). `Cc1cc(N=Nc2ccc3ccccc3c2)ccc1O`: the activation is 1.92% (active). With `COc1ccc(C)cc1S(=O)(=O)NCCc1ccccc1`, the activation was -0.72% (inactive).

For `COc1cccc(N(CC(=O)NCCSc2ccccn2)S(C)(=O)=O)c1`, the activation was -1.16% (inactive).

Take `COc1ccc2c(c1)c(C(=O)N/N=C/c1cccs1)c(C)n2C`: the activation was 1.69% (active). With `O=C(CSc1nc2ccccc2s1)NN=Cc1ccc(O)cc1O` the figure was -1.4% (inactive); with `Cc1cccc2c1N(CCOc1ccccc1)C(=O)C2=O`, -1.52% (inactive). Regarding `COc1ccc(CSc2nnc(-c3cccc(C)c3)n2C)cc1`, the activation was -1.19% (inactive).

Turning to `C=CCN1C(=O)[C@@H](CC(=O)NCC2CCCCC2)[C@]2(C(=O)OC)CCCCC=C12`, the activation is -1.59% (inactive). On to `COc1ccc(C(=O)OCCN2CCN(C3CN(Cc4cn(Cc5ccccc5F)nn4)S(=O)(=O)C3)CC2)cc1OC` (configuration not stated), for which the activation was -1.83% (inactive). For `O=C(CCCCCN1C(=O)C2C3C=CC(C3)C2C1=O)Nc1ccccc1` (configuration not stated), the activation is -1.12% (inactive). Turning to `O=C(Nc1ccccc1F)c1ccc2c(c1)OCO2`, the activation was 1.22% (active). Turning to `CCOC(=O)c1nn(-c2cccc(C)c2)cc1C(=O)c1ccccc1`, the activation was -0.86% (inactive). For `Cc1ccc(NC(=O)Nc2cccc(C(F)(F)F)c2)nc1`, the activation was 4.62% (active). `COCCNc1nc(N)c([N+](=O)[O-])c(NCCO)n1`: the activation is -1.31% (inactive).

For `O=C(CSc1nnc(-c2ccccn2)n1-c1ccccc1)Nc1ccc2cn[nH]c2c1`, the activation was -0.07% (inactive).

For `COc1ccc(NC(=O)CC2C(=O)OCC3CCCCN32)cc1Cl` (configuration not stated), the activation is -1.7% (inactive). As to `COC(=O)[C@]12C[C@H](CC(=O)N3CCN(C(=O)C4CC4)CC3)C(=O)N(CCC3=CCCCC3)C1=C[C@H](C(C)C)O[C@@H]2C1CC1`, the activation was -1.07% (inactive). Turning to `Cc1ccccc1NC(=O)Cn1nnc(-c2ccccc2F)n1`, the activation was -0.75% (inactive). As to `COc1cccc(-c2cc3nc(NCCOc4ccccc4Cl)n(C)c(=O)c3s2)c1`, the activation was -1.7% (inactive). `COc1ccc(C(=O)OCCN(C)C2CN(Cc3cn(Cc4cccc(C)c4)nn3)S(=O)(=O)C2)cc1OC` (configuration not stated): the activation is -0.78% (inactive). With `CCOC(=O)c1c(N)sc2c1CCCC2=O` the figure was 1.3% (active); with `CCn1c(NC(=O)c2nn(C)cc2Br)nc2ccccc21`, -0.8% (inactive).
